This passage reports INHIBITION results from ChEMBL document CHEMBL4513216, “Probing the Open Global Health Chemical Diversity Library for Multistage-Active Starting Points for Next-Generation Antimalarials” (ACS Infect Dis, 2020).

About 8,600 (12%) of roughly 69,000 compounds showed an effect of 50% or more. What follows is part of a selection rich in strong results, with near analogues and random picks from the rest.

This assay deals with Plasmodium berghei. Put plainly: Screen against P. berghei liver stage (PbLuc), transformed with Luciferase, at 10uM. In kind it is functional, HepG2. As to conditions: tested at 10 uM.
Regarding `COc1cccc(OC)c1C(=O)N1CC(=O)N(C2CCC2)CC(O)C1` (configuration not stated), the INHIBITION was 4.82%.
Turning to `Cc1cnn(CC2CCCN2C(=O)c2cc(Cl)ccc2F)c1` (configuration not stated), the INHIBITION was 22.9%.
With `CN(C(=O)Cc1coc(-c2cccs2)n1)C1(C#N)CCC1`, the INHIBITION is 27.9%.
For `CCn1cc2c(n1)CN(Cc1nccs1)CC2COCC1CC1` (configuration not stated), the INHIBITION turned out to be 71.1%.
For `Cn1nc(Cn2cccn2)c2c1CN(Cc1ccoc1)C2` the value was 20.1%; for `COc1ccc(-c2nc3c([nH]2)CCNC3C(=O)O)c2ccccc12` (configuration not stated), 55.4%.
Consider `Cc1cc(C(=O)N2C[C@H](C(C)C)[C@@H](N(C)C)C2)cs1`, for which the INHIBITION was determined as 47.2%.
In the case of `O=C(NCCN1CCOCC1)c1ccn(COc2ccc(F)cc2)n1`, the INHIBITION amounted to -8.9%.
Take `COC(=O)c1ccc(OCCn2cnc(C#N)n2)cc1`: the INHIBITION is listed as 7.18%.
Turning to `COc1ccc(-c2nnc(SC(C)C(=O)NC3CC3)[nH]2)c(OC)c1` (configuration not stated), the INHIBITION is reported as 37.1%.
Turning to `Cc1noc(C)c1CNCC1Cn2nncc2CO1` (configuration not stated), the INHIBITION worked out at 40.3%.
Take `CCOCCNC(=O)c1cccc(Cn2nc(C)cc2C)c1`: the INHIBITION is -89.3%.
On to `O=C(NC1CC1)C(c1ccccc1)N1CCn2c(nnc2C2CC2)C1` (configuration not stated), for which the INHIBITION was determined as 6.05%.
For `CC(C(=O)N1CCCN(c2ccc(C#N)cc2)CC1)n1cccn1` (configuration not stated) the value was 10%; for `N#Cc1nc(COc2ccc3c(c2)OCO3)oc1NC1CCCCC1`, 72.1%; for `O=S(=O)(NCC1CCCN(Cc2ccccc2F)C1)C1CC1` (configuration not stated), 11.5%.
Turning to `CN(C)CC(=O)N1CCC2(CC1)CN(Cc1ccccc1)C2`, the INHIBITION stood at 33.4%.
`Cc1csc(CCNC(=O)NC(C)Cn2cccn2)n1` (configuration not stated): the INHIBITION is -7.31%.
In the case of `COCCn1cc(NC(=O)N(CCC(N)=O)Cc2ccccc2)cn1` it was -1.25%; in that of `c1ccc(COC[C@H]2CC[C@H]3[C@H](CCN3Cc3ccco3)O2)nc1`, 51.3%; in that of `O=C(CC1CCCC1)N1C[C@H](OCc2ccncc2)[C@H]2OCCC[C@H]21`, -32%.
On to `Cc1ccc(F)cc1-n1c(CCCN2CCOCC2)n[nH]c1=O`, for which the INHIBITION is reported as 39.4%.
Consider `NS(=O)(=O)CCCNC(=O)c1cnc(-c2ccsc2)s1`, for which the INHIBITION came to 41.4%.
With `CCNC(=O)CNC(=O)c1nc(C2CC2)n(-c2ccccc2Cl)n1`, the INHIBITION turned out to be -37.6%.
With `Cc1ccc(C(N)=O)c(N2C[C@H]3OC(=O)N(C4CCCC4)[C@H]3C2)n1`, the INHIBITION is -14.1%.
Take `Cc1nc(NC(=O)CN2C(=O)c3ccccc3NC2C(C)C)sc1C` (configuration not stated): the INHIBITION was 32.2%.
`CN1CCC(N(Cc2ccco2)S(=O)(=O)c2cc(Br)ccc2Br)CC1`: the INHIBITION amounted to 69.8%.
Take `CC1CCC(NC(=O)c2nn(C)cc2I)CC1` (configuration not stated): the INHIBITION came out at -32.5%.
As to `CNC(=O)C1=NOC2(CCN(Cc3nccs3)C2)C1` (configuration not stated), the INHIBITION was 54.4%.
In the case of `Cc1cc(CN2CCCC2)cc(Oc2ccc3c(c2)CC(CN)O3)c1` (configuration not stated) it was 4.68%.
In the case of `Cc1noc(OCCOc2ccc(C#N)cc2)n1` it was 18.6%; in that of `CN(C)c1ccc(CNC(=O)Nc2ccc(S(C)(=O)=O)nc2)cc1`, -24.75%.
As for `CNC(=O)[C@H]1C[C@@H]2CN(C(=O)c3ccccn3)C[C@@H]2N1S(C)(=O)=O`, the INHIBITION is 37.2%.
Take `CC(C)CN(CCc1ccccc1)Cc1nc2c(cnn2C)c(=O)[nH]1`: the INHIBITION is 29.2%.
For `Cc1cc(N2CCN(Cc3ccsc3)C(CCO)C2)nc(N)n1` (configuration not stated) the value was 50.5%; for `CCN1CCCC1CNC(=O)Cc1c(-c2ccc(Cl)cc2)n[nH]c1C` (configuration not stated), 14.4%; for `COCCN1CCCC2(CCN(c3ncc(Cl)cc3Cl)C2)C1=O` (configuration not stated), -5.8%.
Take `CC(C)CN1Cc2c(C(=O)N(C)C)ncn2-c2ccccc2S1(=O)=O`: the INHIBITION is reported as 5.69%.
`Cc1n[nH]c(C)c1-c1nccnc1CC1CCCN(C)C1` (configuration not stated): the INHIBITION is recorded as 23.2%.
With `Cc1ccc(Oc2c(F)cccc2OC[C@@H](N)CC(C)C)cc1`, the INHIBITION is 79.6%.
As for `Cn1ncc2c(N3CCCC(C)(O)C3)nc(-c3cccnc3)nc21` (configuration not stated), the INHIBITION is given as 23.5%.
For `CCC(=O)c1ccc(OCC(=O)NCC2CCCO2)cc1` (configuration not stated), the INHIBITION is recorded as 3.48%.
In the case of `COc1ncnc(N)c1CNCc1ccccc1-n1cccn1`, the INHIBITION is listed as 30.9%.
For `Cn1c(=O)oc2cc(Nc3ncc(C#N)cc3Cl)ccc21` the value was 58.9%.
Take `Cc1cccc(Nc2cc(C)nc(C3CCN(C(C)C)C3)n2)n1` (configuration not stated): the INHIBITION is reported as 60.9%.
Turning to `CC(C)=CCN1C[C@@H]2CC[C@H]1CN(C(=O)c1ccc3c(c1)OCO3)C2`, the INHIBITION is 33%.
As for `CC(C)=CCCC1(C)CCC(=O)N(CCNc2nc(C)cc(=O)[nH]2)C1` (configuration not stated), the INHIBITION was 18.5%.
For the compound `Cc1cc(NC(=O)c2ccc(C)c(F)c2)[nH]n1`, the INHIBITION was -30.8%.
As to `COc1ccc(CN2CCC3(CC2)CC(CC(=O)NC(C)C)CO3)cc1` (configuration not stated), the INHIBITION was 18.6%.
For `c1cncc(COCc2nnn3c2CN(Cc2ccsc2)CC3)c1` the value was -9.26%; for `Cc1nn(CC(=O)N(C)Cc2nncn2C(C)C)c(=O)c2ccccc12`, -7.27%.
With `Cc1cnn(CCNCc2csc(-c3ccsc3)n2)c1`, the INHIBITION is -69.15%.
